An excerpt weighted towards active compounds, which were near 0.65% of everything screened.
AMA1-RON2 inh: disrupts binding of P. falciparum AMA1 to RON2; AlphaScreen AMA1-biotinylated RON2 peptide binding; Potency, µM (top dose mostly 58.2 µM), for the others: at the top dose activity change, negative = inhibition, usual class: inhibitors; 360,000 tested, 0.2% active; AID 720542; active = well fitted inhibition curve with a large enough effect; inconclusive = small, poorly fitted or top-dose-only effect; inactive = no such curve, though single readings can be large or run the other way;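 note: potency is the fitted concentration of half-maximal effect; 0% = vehicle wells and -100% = peptide control; nearly all actives have a fitted effect of over 45% in size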
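AMA1 (3D7) with his tag at 25 nM final met compounds first, then biotinylated RON2 peptide at 25 nM; detection used donor plus acceptor beads, 10 µg/mL apiece, read by AlphaScreen after 30 min at room temperature.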
SARS PLpro yeast: blocks SARS-CoV papain-like protease in a yeast assay; S. cerevisiae expressing SARS-CoV PLpro, growth rescue; Potency, µM (titrated, usually from 32.9 µM), inactives show at the top dose activity, positive = growth rescue, most hits filed as activators; 330,000 tested, 0.19% active; note: potency is the fitted concentration of half-maximal effect; 0% is about no effect; nearly all actives have a fitted effect of over 55% in size
NS1 function inh: influenza NS1 inhibition | Potency, µM (highest dose often 46.1 µM), without a hit: at the top dose activity, positive = more growth | 270,000 tested, 0.4% active | AID 2326; note: potency is the fitted concentration of half-maximal effect; actives are rising curves; nearly all actives have a fitted effect of over 50% in size
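OD600 was taken as the measure of yeast growth restored by compound in an NS1-expressing S. cerevisiae strain. Cells had been washed out of glucose medium and diluted 1:100 into galactose -URA medium, pH 6.0.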
NS1 inh valid: influenza NS1 function inhibition validation | shares compounds with NS1 function inh | influenza NS1 function cell assay, 15-point titration | activity change, negative = inhibition, % at 32.9 µM | 1,400 tested, under 10 active | AID 492980; note: 0% is about no effect
Flu PR8 replic: reduces influenza A/PR/8/34 replication in MDCK cells. shares compounds with NS1 function inh. MDCK infected influenza A/PR/8/34, virus titer TCID50; stronger effect = lower value. virus titer (log TCID50), log10 TCID50 at 5 µM. 95 tested, 30% active. AID 504647; call rule not given here
Active calls of the source: *; ? = inconclusive; nt = no result shown; [ ] = another dose, or the depositor's remark. Unless noted, calls come from the whole dose curve.

SMILES	AMA1-RON2 inh	SARS PLpro yeast	NS1 function inh	NS1 inh valid	others
COc1ccc(NS(=O)(=O)c2ccc3nc(COc4cccc5ccccc45)[nH]c3c2)cc1	21%	-11%	22µM*	8
COc1ccc(-c2cn3cccnc3n2)cc1NC(=O)Nc1cc(C)ccc1C	nt	5%	nt	nt
Cc1ccc(C)c(N2CCN(c3ncccc3[N+](=O)[O-])CC2)c1	?	-9%	-2%	nt
O=S(=O)(Cc1ncc(C(F)(F)F)cc1Cl)c1ccccc1	-9%	1%	9%	nt
N#CCCN1CCCc2cc(N=Nc3ccc(C(F)(F)F)cc3)ccc21	?	-4%	13%	nt
CC1Oc2ccccc2N(CC(=O)N2CCCCC2)C1=O (configuration not stated)	5%	2%	10µM*	9
Cc1ncc([N+](=O)[O-])n1CCOC(=O)Nc1ccc(Cl)c(Cl)c1	2%	5%	?	-1
CN(N=O)c1ccc(O)c(O)c1	nt	nt	5µM*	21
Cc1cccc(NC(=O)Cn2c(=O)n(CCc3c[nH]c4ccccc34)c(=O)c3cccnc32)c1	nt	-3%	4µM*	-4
COc1ccc(C(=O)NCCC(=O)N2CCC3(CC2)NCCc2[nH]cnc23)cc1	15%	-3%	-4%	nt
COc1ccccc1CC(=O)OC(C)C(=O)Nc1ccc(S(=O)(=O)N2CCCCC2)cc1 (configuration not stated)	0%[11.6 µM]	2%	nt	nt
Cc1ccc(S(=O)(=O)O[C@H]2CC(C(C)(C)C)CC[C@@H]2c2ccccc2)cc1 (some centres not stated)	nt	nt	-3%	nt
COc1ccc(C(=O)CSc2nnc(-c3ccccn3)n2Cc2ccco2)cc1	7%	-2%	?	-9
CC(=O)OCc1nc2sc(C)c(C)c2c(=O)[nH]1	-9%	-20%	1%	nt
Cc1ccc(C(=O)NNC(=O)c2csc(N3CCOCC3)n2)s1	52%	3%	nt	nt
CN(C)c1ccc(C(=O)OCC(=O)N2CCOCC2)cc1	16%	0%	?	3
CN1CCN(C2=Nc3ccccc3Oc3ccc(Cl)cc32)CC1	-17%	-3%	?	-21	Flu PR8 replic=7.3*
COc1ccc(CC(=O)NCc2ccccc2F)cc1S(=O)(=O)N1CCOCC1	-9%	nt	nt	nt
C[C@@]12C[C@H](O)C3[C@H](CCC4=CC(=O)CC[C@]43C)[C@H]1CC[C@@H]2c1csc(-c2ccccc2)n1 (some centres not stated)	nt	nt	-5%	nt
CCC(=O)NCc1c(Cl)cccc1-n1cccc1	-1%	3%	5%	nt
O=C(NCc1ccc2c(c1)OCO2)c1ccccc1	-20%	-1%	nt	nt
Cc1cccc(COC[C@H](Cc2ccccc2)N2CCN(C(=O)c3ccc(C(F)(F)F)cc3)CCC2=O)c1	-9%	nt	nt	nt
CCCCn1c(N)c(N(CCOC)C(=O)c2cc(-c3ccc(F)cc3)nc3ccccc23)c(=O)[nH]c1=O	-11%	0%	nt	nt
CCN(CC)C(=O)CSC1=Nc2ccccc2C2=NC(c3ccccc3)C(=O)N12 (configuration not stated)	0%	-8%	2.8µM*	-1
CN(C)c1ccc(N=Nc2ccccc2C(=O)OCC(=O)N2CCCC2)cc1	?	-16%	6%	nt
SMILES	AMA1-RON2 inh	SARS PLpro yeast	NS1 function inh	NS1 inh valid	others
O=C(c1cccc(F)c1)N1CCc2ccccc2C1	6%	-14%	?	-26
O=C(O)c1cc(NS(=O)(=O)c2ccc(NC3CCCCC3)c([N+](=O)[O-])c2)cc(C(=O)O)c1	-5%	1%	6%	nt
CN(CC(=O)Nc1sccc1C#N)C1CCCCC1	50%	0%	7.9µM*	-14
O=[N+]([O-])c1cc(S(=O)(=O)Nc2ccccc2)ccc1N1CCN(c2ccc(O)cc2)CC1	?	8%	14µM*	6
CC(=O)N(c1ccccc1)C(C(=O)c1ccccc1)c1ccccc1 (configuration not stated)	8%	nt	nt	nt
Cc1ccc(C(=O)NC(C(=O)OCc2cn3cc(Cl)ccc3n2)C(C)C)cc1 (configuration not stated)	-3%	-1%	nt	nt
O=C1CSC(=S)N1/N=C/c1cccnc1	53%	4%	1.1µM*	27
CC(=O)Nc1ccc(S(=O)(=O)N(C)CC(=O)OCC(=O)c2ccc3c(c2)NC(=O)CO3)cc1	1%	-3%	nt	nt
CC(C)(C)c1cc(CCC(=O)NNC(=O)c2ccncc2)cc(C(C)(C)C)c1O	112%	-9%	nt	nt
CCOc1cc(N2CCOCC2)c(OCC)cc1NC(=O)CSc1ncn[nH]1	-9%	-2%	nt	nt
CCCCOc1ccc(NC(=O)CCSc2nccn2C)cc1	-3%	-1%	-3%	nt
Cc1ccccc1CN1C(=O)C(C)Sc2ccc(-c3ccco3)cc21 (configuration not stated)	-23%	nt	nt	nt
CCCCCCn1c(=O)n2n(c1=O)[C@@H]1CN(S(=O)(=O)c3ccc(C)cc3)C[C@]1(O)[C@@H](OC(=O)NCc1ccco1)C2	-8%	nt	nt	nt
CCCC(=O)NC(c1ccc(C(C)C)cc1)c1ccc2cccnc2c1O (configuration not stated)	95%	?	-145%	nt
CN(C)C(=O)[C@@H]1C[C@H]1[C@@H](NC(=O)OCc1ccccc1)c1ccccc1	4%	4%	-7%	nt
CN(C(=O)COC(=O)CCc1c[nH]c2ccccc12)C(c1ccccc1)c1ccccc1	-24%	16%	8.9µM*	-14
CCN(CC)S(=O)(=O)c1cccc(NC(=O)/C=C/c2ccc([N+](=O)[O-])cc2)c1	-1%	11%	27%	nt
CCOC(=O)N1CCN(C(=O)c2noc3c2COc2ccccc2-3)CC1	-16%	-4%	4%	nt
c1ccc(-n2c(SCC3CCCCO3)nnc2-c2cccs2)cc1 (configuration not stated)	-12%	1%	?	?
CC(C)CC(C(=O)Nc1oc(-c2ccco2)c(-c2ccco2)c1C#N)N1C(=O)c2ccccc2C1=O (configuration not stated)	16%	6%	10µM*	-11	Flu PR8 replic=8
O=C(O)c1cc(NS(=O)(=O)c2ccc(NCc3ccccc3)c([N+](=O)[O-])c2)cc(C(=O)O)c1	-6%	9%	14µM*	33
CCOC(=O)C1=C(CSc2nc3c(cc2C#N)CN(C)CC3)OC(N)=C(C#N)C1c1ccc(F)cc1 (configuration not stated)	?	-9%	10µM*	29
Cn1c(N)c(C(=O)COC(=O)c2cc(C3CC3)nc3ccccc23)c(=O)n(Cc2ccccc2)c1=O	3%	-4%	11µM*	10
CC(C)(CC(=O)O)CC(=O)Nc1ccc2c(c1)ncn2CCc1ccccc1	-7%	0%	7%	nt

Screening results from PubChem BioAssay.
